Measurements as given in PubChem BioAssay (NCATS).
Records with an inconclusive call do not appear. Active and inactive are the calls of the source. Calls come from the whole dose curve; as a rule, active = well fitted curve in the direction sought with a large enough effect; inconclusive = small, poorly fitted or top-dose-only effect, or another doubt; inactive = no such curve, though single readings can be large; an effect the other way counts as inactive or inconclusive.

What was measured:
[1] = qHTS of pediatric cancer cell lines to identify multiple opportunities for drug repurposing: Primary screen for U-2 OS cells (AID 1347096); note: nearly all actives have a fitted effect of over 50% in size
Method in brief: (§1)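 Viability after 48 h compound treatment at 37C, 500-1,000 cells/well, read as ATP luminescence with CellTiter-Glo. Primary screens used 11-point (MIPE, 0.78 nM-46 µM) or 8-point (NPC, 0.59 nM-46 µM) final concentrations; follow-up screens used 11-point dilutions.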

[2] = qHTS of pediatric cancer cell lines to identify multiple opportunities for drug repurposing: Primary screen for Saos-2 cells (AID 1347097); note: nearly all actives have a fitted effect of over 40% in size
Method in brief: (§2)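 CRCs from 8- or 11-point titrations (lowest final 0.59 nM NPC, 0.78 nM MIPE). Cell viability: CellTiter-Glo after 48 h incubation, 15 min room-temperature development, luminescence imaging.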

[3] = qHTS of pediatric cancer cell lines to identify multiple opportunities for drug repurposing: Primary screen for SK-N-SH cells (AID 1347098);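 note: DMSO served as neutral control and bortezomib at 2.3 µM as positive control; nearly all actives have a fitted effect of over 65% in size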
Method in brief: (§3)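 Cells (500-1,000/well) rested 5 h, then received compounds for 48 h; metabolically active cells were measured by CellTiter-Glo luminescence. Final concentrations spanned up to 46 µM (MIPE, 11-point) or 0.59 nM-46 µM (NPC, 8-point) in primary screens, 11-point in follow-ups.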

[4] = qHTS of pediatric cancer cell lines to identify multiple opportunities for drug repurposing: Primary screen for NB1643 cells (AID 1347099); note: nearly all actives have a fitted effect of over 50% in size
Method in brief: as §2

[5] = qHTS of pediatric cancer cell lines to identify multiple opportunities for drug repurposing: Primary screen for LAN-5 cells (AID 1347100)
Method in brief: as §1

[6] = qHTS of pediatric cancer cell lines to identify multiple opportunities for drug repurposing: Primary screen for BT-12 cells (AID 1347101); note: nearly all actives have a fitted effect of over 25% in size
Method in brief: as §3

[7] = qHTS of pediatric cancer cell lines to identify multiple opportunities for drug repurposing: Primary screen for Rh18 cells (AID 1347102); note: nearly all actives have a fitted effect of over 65% in size
Method in brief: as §1

[8] = qHTS of pediatric cancer cell lines to identify multiple opportunities for drug repurposing: Primary screen for OHS-50 cells (AID 1347103); note: nearly all actives have a fitted effect of over 40% in size
Method in brief: as §3

[9] = qHTS of pediatric cancer cell lines to identify multiple opportunities for drug repurposing: Primary screen for RD cells (AID 1347104); note: nearly all actives have a fitted effect of over 55% in size
Method in brief: as §2

[10] = qHTS of pediatric cancer cell lines to identify multiple opportunities for drug repurposing: Primary screen for MG 63 (6-TG R) cells (AID 1347105); note: nearly all actives have a fitted effect of over 50% in size
Method in brief: as §2

Measured: Potency

CC1(C)S[C@@H]2[C@H](NC(=O)C(C(=O)O)c3ccccc3)C(=O)N2[C@H]1C(=O)O (stereo not given in full)
inactive: all assays above

COc1ccc(NS(=O)(=O)c2ccc(N)cc2)nn1
inactive: all assays above

O=C(O)c1ccccc1C(=O)Nc1ccc(S(=O)(=O)Nc2nccs2)cc1
inactive: all assays above

CCN(CC)C(=O)c1cccc(C)c1
inactive: all assays above

CC[N+](CC)(CC(=O)Nc1c(C)cccc1C)Cc1ccccc1
inactive: all assays above

C[N+](C)(C)CC[N+]1(C)Cc2c(Cl)c(Cl)c(Cl)c(Cl)c2C1
inactive: all assays above

CC(C)NC[C@@H](O)COc1ccc(CC(N)=O)cc1
inactive: all assays above

Cc1ccc(S(=O)(=O)NC(=O)NC2CCCCC2)cc1
inactive: all assays above

C[C@@H](c1ncncc1F)C(O)(Cn1cncn1)c1ccc(F)cc1F (stereo not given in full)
inactive: all assays above

Cn1c([N+](=O)[O-])cnc1COC(N)=O
inactive: all assays above

C=CCSCC1Nc2cc(Cl)c(S(N)(=O)=O)cc2S(=O)(=O)N1 (stereo not given)
inactive: all assays above

C[C@@H]1O[C@@H](OC[C@H]2O[C@@H](Oc3c(-c4ccc(O)c(O)c4)oc4cc(O)cc(O)c4c3=O)[C@H](O)[C@@H](O)[C@@H]2O)[C@H](O)[C@H](O)[C@H]1O
inactive: all assays above

CNCc1ccccc1
inactive: all assays above

NC(N)=NS(=O)(=O)c1ccc(N)cc1
inactive: all assays above

CCOc1cc(NC(C)=O)ccc1C(=O)OC
inactive: all assays above

O=C(/C=C/c1ccccc1)OCc1ccccc1
inactive: all assays above

CCS(=O)(=O)CCn1c([N+](=O)[O-])cnc1C
inactive: all assays above

CCCCC1(COC(=O)CCC(=O)O)C(=O)N(c2ccccc2)N(c2ccccc2)C1=O
inactive: all assays above

CN[C@@H]1[C@@H](O)[C@@H](O[C@@H]2[C@H](O)[C@H](O[C@H]3OC(CN)=CC[C@H]3N)[C@@H](N)C[C@H]2N)OCC1(C)O (stereo not given in full)
inactive: all assays above

NC(=O)N[C@@H](CCC(=O)O)C(=O)O
inactive: all assays above

Cc1cc(O)cc(C)c1Cl
inactive: all assays above

COc1cc(C(=O)NCCCCCC(=O)O)cc(OC)c1OC
inactive: all assays above

O=C(O)c1cc(=O)c2ccccc2o1
inactive: all assays above
